# Assay results published in PubChem BioAssay AID504333 (National Center for Advancing Translational Sciences (NCATS), 2011).
# Screen size: about 360,000 compounds; about 16,000 (4.4%) were called active. Roughly 9% stayed inconclusive and do not appear here. The full list was thinned out, with actives kept by preference. Values without a mark were called inactive. Calls follow the shape of the dose curve; as a rule, active = well fitted inhibition curve with a large enough effect; inconclusive = small, poorly fitted or top-dose-only effect; inactive = no such curve, though single readings can be large or run the other way.
# Biological target: Bromodomain adjacent to zinc finger domain protein 2B (Homo sapiens) (UniProt Q9UIF8)
# Sequence (Q9UIF8 whole entry, looked up, the tested form may be a part): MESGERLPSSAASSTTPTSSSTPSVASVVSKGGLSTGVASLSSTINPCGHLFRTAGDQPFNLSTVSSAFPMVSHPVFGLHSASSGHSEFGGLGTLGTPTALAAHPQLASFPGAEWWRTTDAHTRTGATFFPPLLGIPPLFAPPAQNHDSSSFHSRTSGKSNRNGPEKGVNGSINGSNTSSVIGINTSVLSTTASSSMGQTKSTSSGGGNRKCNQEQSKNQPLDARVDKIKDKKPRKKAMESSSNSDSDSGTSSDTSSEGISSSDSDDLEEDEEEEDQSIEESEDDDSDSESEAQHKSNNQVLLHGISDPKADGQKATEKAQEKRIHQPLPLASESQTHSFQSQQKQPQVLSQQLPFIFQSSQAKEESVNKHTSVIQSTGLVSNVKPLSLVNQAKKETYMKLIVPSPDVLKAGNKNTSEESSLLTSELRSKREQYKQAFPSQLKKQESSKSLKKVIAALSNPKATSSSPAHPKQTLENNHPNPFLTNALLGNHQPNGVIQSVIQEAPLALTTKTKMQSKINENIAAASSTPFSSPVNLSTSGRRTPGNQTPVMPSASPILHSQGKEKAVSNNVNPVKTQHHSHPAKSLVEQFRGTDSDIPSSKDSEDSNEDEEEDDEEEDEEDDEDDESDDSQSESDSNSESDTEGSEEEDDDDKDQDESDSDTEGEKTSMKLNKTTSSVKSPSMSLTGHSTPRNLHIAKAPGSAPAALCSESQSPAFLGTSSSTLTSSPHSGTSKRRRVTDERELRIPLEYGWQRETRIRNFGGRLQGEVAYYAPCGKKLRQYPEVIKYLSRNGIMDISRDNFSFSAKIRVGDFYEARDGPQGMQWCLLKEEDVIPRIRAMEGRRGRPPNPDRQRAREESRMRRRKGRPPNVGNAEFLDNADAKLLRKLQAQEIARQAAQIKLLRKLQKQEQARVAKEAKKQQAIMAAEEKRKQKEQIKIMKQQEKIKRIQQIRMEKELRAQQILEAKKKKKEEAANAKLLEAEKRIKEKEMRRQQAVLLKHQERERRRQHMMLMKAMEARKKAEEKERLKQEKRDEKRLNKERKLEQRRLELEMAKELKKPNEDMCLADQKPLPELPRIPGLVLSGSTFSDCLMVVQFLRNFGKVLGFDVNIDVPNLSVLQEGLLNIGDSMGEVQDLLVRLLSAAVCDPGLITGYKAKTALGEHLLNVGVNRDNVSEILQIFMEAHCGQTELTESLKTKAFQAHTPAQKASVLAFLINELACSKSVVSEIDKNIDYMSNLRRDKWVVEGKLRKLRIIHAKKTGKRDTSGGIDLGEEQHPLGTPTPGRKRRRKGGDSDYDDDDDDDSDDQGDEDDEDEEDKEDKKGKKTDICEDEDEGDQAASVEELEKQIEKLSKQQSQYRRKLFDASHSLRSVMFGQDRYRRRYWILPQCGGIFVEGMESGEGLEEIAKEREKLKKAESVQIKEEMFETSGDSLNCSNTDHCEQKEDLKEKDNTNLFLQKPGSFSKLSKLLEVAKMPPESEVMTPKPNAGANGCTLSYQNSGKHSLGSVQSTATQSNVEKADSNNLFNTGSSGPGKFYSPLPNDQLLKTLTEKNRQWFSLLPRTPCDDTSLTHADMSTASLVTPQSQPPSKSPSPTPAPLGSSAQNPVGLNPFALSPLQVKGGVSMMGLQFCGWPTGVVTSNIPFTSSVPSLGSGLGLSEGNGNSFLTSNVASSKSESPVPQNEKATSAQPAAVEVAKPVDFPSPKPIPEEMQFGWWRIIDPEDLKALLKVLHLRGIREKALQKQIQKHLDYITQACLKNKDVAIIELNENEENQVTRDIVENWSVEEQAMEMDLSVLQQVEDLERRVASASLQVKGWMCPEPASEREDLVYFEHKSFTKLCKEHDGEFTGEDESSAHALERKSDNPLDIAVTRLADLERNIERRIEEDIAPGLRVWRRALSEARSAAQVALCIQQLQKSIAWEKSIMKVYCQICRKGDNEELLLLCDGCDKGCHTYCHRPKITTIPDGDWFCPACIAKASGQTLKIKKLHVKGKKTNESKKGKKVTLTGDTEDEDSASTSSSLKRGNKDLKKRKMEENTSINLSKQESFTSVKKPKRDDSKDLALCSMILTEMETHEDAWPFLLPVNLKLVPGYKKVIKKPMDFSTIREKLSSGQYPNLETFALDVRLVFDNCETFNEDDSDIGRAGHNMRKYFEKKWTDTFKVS
# Assay: qHTS Assay for Inhibitors of BAZ2B; also: nearly all actives have a fitted effect of over 60% in size
# Conditions: AlphaScreen BAZ2B-H3K14Ac peptide displacement; series mostly up to 114 µM; activity change, negative = inhibition: at the top concentration
# Text: BAZ2B (bromodomain adjacent to zinc finger domain, 2B) belongs to a family of ubiquitously expressed bromodomain containing proteins, which biological function has not yet been elucidated. […] The interaction of BAZ2B with ISWI mediated by the BAZ1 motif has recently been described. […] The protocol is based on the AlphaScreen (PerkinElmer) displacement assay developed by NCGC [5], but uses the peptide ligand Biot-H3K14Ac, a high affinity binding partner for BAZ2B, in an AlphaScreen format. Although AlphaScreen has significant advantages with its utility in a variety of epigenetic target assays, the primary screening data provided in this deposition should be used with caution due to the prevalence of screening artifacts. The top compound concentration tested was 110uM in this assay, which increases number of actives and potential artifacts. An AlphaScreen counterscreen is highly recommended to be run against any putative actives to eliminate non-specific artifacts. Alternatively, one can use other AlphaScreen assays in PubChem to filter out promiscuous hits. Eberharter, A. et al. ACF1 improves the effectiveness of nucleosome mobilization by ISWI through PHD-histone contacts. The EMBO journal 23, 4029-4039. 2004. PMID: 15457208 [2] Jones, M.H. et al. A novel family of bromodomain genes. Genomics 63, 40-45. 2000. PMID: 10662543 [3] Yasgar, et al. Compound Management for Quantitative High-Throughput Screening. JALA. 2008 Apr;13(2):79-89. PMID: 18496600 [4] Inglese, et al. Quantitative high-throughput screening: a titration-based approach that efficiently identifies biological activities in large chemical libraries. Proc Natl Acad Sci. 1;103(31):11473-8. 2006. PMID: 16864780 [5] Quinn et al. A chemiluminescence-based method for identification of histone lysine methyltransferase inhibitors. Mol Biosyst 6(5): 782-8. 2010. PMID: 20567762 [6] Baell,Holloway. New substructure filters for removal of pan assay interference compounds (PAINS) from screening libraries and for their exclusion in bioassays. J Med Chem. 53(7):2719-40. 2010. PMID: 20131845 NIH Molecular Libraries Probe Production Network [MLPCN] NIH Chemical Genomics Center [NCGC] Structural Genomics Consortium (SGC) NIH Grant: 5U54 MH084681-02
# To each well of a 1,536w plate, 2ul of BAZ2B protein (final 50nM) and 1ul biotinylated histone peptide acetylated at Lys14 [b-H3(5-23)K14Ac] (final 50nM) were added in 1x PBS buffer, pH 7.4, containing 0.01% Tween-20, using a nanoliter dispenser. Formation of a protein-peptide complex proceeded at room temperature for 30 min. A Kalypsys pin-tool was employed to transfer 23 nL of library compound solution in DMSO to each well. Following a 30 min incubation of the protein-peptide complex with compounds at room temperature, a mixture of 40 ug/mL each streptavidin-coated donor and nickel chelate acceptor AlphaScreen beads (final 10 ug/mL) were added in a 1ul dispense for a final volume of 4ul. A brief centrifugation followed (1000rpm, 1 min) and were then incubated protected from the light for 20 min at room temperature. Plates were read on an EnVision multilabel plate reader using the 1,536 plate HTS AlphaScreen aperture (excitation time 80 ms, measurement time 240 ms).
# % is scaled to controls: 0 for no effect and ±100 for the full control effect; potency is read from the fitted curve at half-maximal effect.
SMILES,"activity change, negative = inhibition",Potency
CCC(=O)Nc1c(C(=O)N2CCN(c3ccc(F)cc3)CC2)oc2ccccc12,-0.938% [at 57.1 µM],–
CC(=O)c1sc(N2C(=O)c3oc4ccccc4c(=O)c3C2c2ccc(C)cc2)nc1C (stereo not given),0.549%,–
O=C(CNC(=O)c1ccc2ccccc2c1)Nc1ncccc1O,–,50.1 µM (active)
CCN1/C(=C\c2ccc3ccccc3[n+]2CC)Sc2cc(C)ccc21,–,50.1 µM (active)
N#Cc1c(NC(=O)CSc2nc3ccccc3c(=O)n2Cc2ccco2)sc2c1CCCC2,-4.51%,–
Cc1nn(-c2ccccn2)c2c1C(c1ccncc1)C1=C(CC(C)(C)CC1=O)N2 (stereo not given),-34.3%,–
Cc1ccc(OCCCC(=O)Nc2ccc(N3CCOCC3)cc2)cc1,-34.6%,–
CC(=O)c1cccc(Nc2ccc3cc(S(=O)(=O)N4CCC(C)CC4)ccc3n2)c1,9.61%,–
COc1cccc(N2C(=O)C3CCCN3C2c2ccc(F)cc2)c1 (stereo not given),3.79%,–
Cc1ccc2nc(COc3cccc(NC(=O)c4ccccc4Cl)c3)cc(=O)n2c1,6.72%,–
C/C(=N\Nc1cccc(C(=O)O)c1)c1ccc2c(c1)Nc1ccccc1S2,–,44.7 µM (active)
CC(=O)c1ccc(N2CCN(C(=O)CCc3ccccc3)CC2)cc1,8.19% [at 0.457 µM],–
CCN(CC(=O)Nc1cc(Cl)ccc1C)C(=O)CSCc1ccc(C)cc1,7.16%,–
CCOc1ccc(C(=O)c2cn(Cc3ccc(F)cc3)c3ccc(F)cc3c2=O)cc1,-19.7%,–
O=C(O)c1n[nH]nc1-c1ccccc1,–,56.2 µM (active)
CC1CCN(S(=O)(=O)c2ccc3c(ccn3CCC(=O)NCc3ccc(N(C)C)cc3)c2)CC1,–,28.2 µM (active)
O=C(CN1CCCCCC1)Nc1ccc(Br)cc1Br,18.9%,–
CCOc1ccc(C2C(C(=O)Nc3ccc(Cl)cc3)=C(C)Nc3nc(C(F)(F)F)nn32)cc1 (stereo not given),-5.74%,–
Cc1cccc(Cn2c(SCc3ccc(C(=O)N4CCC(C)CC4)cc3)nc3ccncc32)c1,-16.1%,–
CCOc1ccc2oc(=O)cc(CN3CCN(C(=O)c4ccc(F)cc4)CC3)c2c1,-6.12%,–
O=C(CCCCn1c(=O)c2ccccc2n(CC(=O)Nc2cccc(C(F)(F)F)c2)c1=O)NCc1ccc2c(c1)OCO2,1.18%,–
CCc1ccc(NC(=O)c2nn(-c3ccc(C)cc3)c(=O)n(C)c2=O)cc1,-15.6%,–
COc1ccc(C2C(C#N)=C(N)N(c3ncn[nH]3)C3=C2C(=O)CCC3)cc1 (stereo not given),–,79.4 µM (active)
CCOc1ccc(-n2c(O)c(/C=N/c3ccnn3Cc3ccncc3)c3ccccc3c2=O)cc1,-19.4%,–
Cc1ccc(Nc2nnc(SCC(=O)c3cc4ccccc4o3)s2)cc1C,-32.6%,–

SMILES,"activity change, negative = inhibition",Potency
O=C1CC(c2nnc(Cc3ccc(Cl)cc3)o2)CN1c1ccccc1 (stereo not given),-3.8%,–
O=C(c1ccc(C(F)(F)F)cc1)N1CCC(c2nc(-c3ccc(S(=O)(=O)N4CCCC4)cc3)no2)CC1,-9.31%,–
CCCNC(=S)N1CCC(NC(=O)c2ccc(OC)cc2)CC1,-25.5%,–
CCOC(=O)c1cc2c(=O)n3ccccc3nc2n(CC2CCCO2)c1=NC(=O)c1ccccc1Br (stereo not given),5.77%,–
COc1cc(-c2noc(-c3ccc(N4CCCC4)c([N+](=O)[O-])c3)n2)cc(OC)c1OC,-9.72%,–
N#C/C(=C\c1ccccc1C(F)(F)F)C(=O)Nc1ccccc1F,6.18%,–
C=CCOC(=O)C1=C[C@@H](c2ccccc2)C[C@@H](OCc2ccc(CO)cc2)O1,-1.46%,–
COc1ccccc1N1CCN(C(=O)c2c(-c3c(Cl)cccc3Cl)noc2C)CC1,2.05%,–
CCn1c(SCc2cccc(C(=O)O)c2)nnc1-c1ccc(Cl)cc1,-9.13%,–
Cn1c(=O)c2c(nc(SCC(=O)Nc3ccc(F)cc3)n2Cc2ccccc2)n(C)c1=O,1.84%,–
Oc1ccccc1-c1nc(/C=C/c2ccc(F)cc2)no1,2.43%,–
O=C(CSc1nnc(COc2ccc(Cl)cc2)n1Cc1ccco1)N1CCNC1=O,-2.72%,–
O=C(Nc1c(-c2ccc(F)cc2)nc2ccccn12)c1cccc(F)c1,1.7%,–
Cc1ccc(CNS(=O)(=O)c2ccc(C(=O)N(C)C)s2)cc1,-0.589%,–
Cc1ccc(CN2CCCn3nc(C(=O)NCc4ccccc4Cl)cc3C2=O)cc1,-15.9%,–
Cc1ccc(N=C2NC(=O)/C(=C/C=C/c3ccco3)S2)cc1C,–,44.7 µM (active)
O=C(Nc1ccc2nc(SCC(=O)N3CCc4ccccc43)sc2c1)c1ccccc1F,13.1%,–
Cc1ccc(-c2nn3c(=O)cc(CN4CCN(C(=O)Nc5cccc(C(F)(F)F)c5)CC4)nc3s2)cc1,-22.9%,–
CCOC(=O)c1c(-c2ccc(OC)cc2)oc2ccc(OCc3ccc(C(=O)OC)cc3)cc12,18.6%,–
COC(=O)C1=C(C)N(C(C)c2ccccc2)C(=O)/C1=C\c1ccco1 (stereo not given),–,20 µM (active)
COC(=O)CCCC1=CC2=CC(=O)C(C)(OC(=O)c3cccs3)C(=O)C2=CN1CC(C)C (stereo not given),-15.3%,–
COc1ccc(CCN2C(=O)c3oc4cc(C)cc(C)c4c(=O)c3C2c2ccccc2F)cc1OC (stereo not given),7.46%,–
CN(Cc1ccccc1)C(=O)CCS(=O)(=O)c1cc(Br)cc2c1N(C(=O)C1CC1)CC2,-8.26%,–
Cc1c(C(=O)Nc2ccccn2)oc2ccc(Br)cc12,-26.1%,–
COc1ccc(OC)c(Nc2nc(-c3ccc(O)c(O)c3)cs2)c1,–,50.1 µM (active)
